From PubChem BioAssay
Pf growth 48h: P. falciparum growth inhibition at 48 hours (one generation); P. falciparum luciferase growth in erythrocytes, 48 h; Potency, µM (highest dose often 28.7 µM), for the others: top-dose activity change, negative = inhibition, hits mostly inhibitors; actives 5.9% (n = 310,000); further: potency means the concentration at half of the fitted maximal effect; on the % scale 0 is the no-effect control and ±100 the full control effect
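Luciferase-expressing P. falciparum in infected erythrocytes (2% hematocrit, 0.1% parasitemia final) in RPMI 1640/0.5% Albumax were exposed to compound for 48 hours at 37 C, 5% CO2; growth read as luminescence.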
Pf growth 96h: P. falciparum growth inhibition at 96 hours | P. falciparum luciferase reporter growth, 96 h | Potency, µM (doses to about 28.7 µM), for inactives: top-dose activity change, negative = inhibition, usual class: inhibitors | actives 6.9% (n = 320,000); further: potency means the concentration at half of the fitted maximal effect; on the % scale 0 is the no-effect control and ±100 the full control effect
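P. falciparum expressing integrated firefly luciferase, in erythrocytes at 2% hematocrit, 0.05% parasitemia, incubated with compounds 96 h at 37 C, 5% CO2. Growth inhibition read as loss of luminescence; two-generation exposure targets delayed-death apicoplast inhibitors.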
Shiga inhibitor: inhibitors of Shiga toxin in Vero cells; Vero cells, Shiga toxin protein synthesis inhibition reporter; inhibition, % at 38.7 µM; actives 9.2% (n = 290,000); AID 2315; in the data active means inhibition mostly above about 28%, no sharp cut-off; inactive means mostly below about 43%; further: 0% is about no effect
HCMV inh: inhibitors of human cytomegalovirus; HFF cells, HCMV-luciferase reporter, 72 h; active compounds read low; activity change, negative = inhibition, % at 57.5 µM; AID 1259415; actives 4.5% (n = 410,000); in the data active means activity change below about -60%; inconclusive means no clear call, values can overlap the other calls; inactive means above about -39%; further: on the % scale 0 is the no-effect control and ±100 the full control effect
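After 16 h attachment at 37C, HFF cells received test compound and HCMV-luciferase (1 PFU/cell); reporter luminescence read 72 h later, data normalized against buffer-only and known inhibitor Salinomycin.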
CHX counter: affects cycloheximide protein synthesis inhibition readout, counter-screen. cell reporter, cycloheximide protein synthesis inhibition counterscreen. max response, %. actives 12% (n = 300,000). AID 2314; in the data active means max response mostly above about 13%, no sharp cut-off; inactive means mostly below about 14%; further: read at 38.3 µM for the half of the compounds with a filed dose; 0% is about no effect
Starred values were filed as active, the others as inactive; ? = inconclusive; nt = no result shown. A selection: hits, their analogues and other compounds. The true share with any hit is near 20%. Unless noted, the call rests on the fitted dose curve; in most records, active means well fitted inhibition curve with a large enough effect; inconclusive means small, poorly fitted or top-dose-only effect, or another doubt; inactive means no such curve, though single readings can be large or run the other way.

SMILES	Pf growth 48h	Pf growth 96h	Shiga inhibitor	HCMV inh	CHX counter
COc1ccc(F)cc1CN1CCN(CC(=O)Nc2ccccc2C(=O)NC2CC2)CC1	?	?	nt	-18	nt
Cc1ccc(-n2ncc(C(=O)N3CCN(c4cccc(C)c4C)CC3)c2C2CCNCC2)c(C)c1	nt	nt	nt	-28	nt
CCOC(=O)Cn1c(=O)n(CC2CCCO2)c2nc(-c3cccc(C)c3)nc(C(N)=O)c21 (centres undefined)	nt	nt	nt	12	nt
Cc1cccc2sc(N(CCN(C)C)C(=O)C3CCN(S(=O)(=O)c4cccs4)CC3)nc12	12µM*	?	nt	-5	nt
CC[C@]12c3[nH]c4cc(CCC(=O)N(C)C)ccc4c3CCN1C(=O)[C@@H](CC(=O)NCc1cccc(C(F)(F)F)c1)C[C@@H]2C(=O)N1CCN(C(=O)C2CC2)CC1	nt	nt	nt	32	nt
Fc1cc(Br)ccc1NC(=S)Nc1ccccc1	67%	?	65*	-37	50*
O=C(CC1Sc2ccccc2NC1=O)Nc1ccccc1[N+](=O)[O-] (centres undefined)	-12%	-25%	4	?	8
CCOC(=O)Cn1c(CN(Cc2ccccc2)Cc2ccccc2)nc2c1c(=O)n(C)c(=O)n2C	5.9µM*	?	-7	32	-4
COc1ccc(C)cc1NC(=O)Nc1ccccc1	nt	-12%	-3	40	6
Cc1cc(C(=O)COC(=O)CC2Sc3ccccc3NC2=O)c(C)n1-c1ccc2c(c1)OCO2 (centres undefined)	-9%	-12%	37	20	27*
CC1=CC(C)(C)N(S(=O)(=O)c2ccc(F)cc2)c2ccccc21	?	nt	-13	-29	-2
COc1ccccc1NC(=O)N1CCN(c2ccc(F)cc2)CC1	-21%	2.3µM*	5	-17	-2
CC(C)NC(=O)c1[nH]nc2c1CCc1ccccc1-2	4%	-29%	110*	nt	42*
O=C1CCC/C(=N/Nc2ccc(Cl)cc2)C1	?	12µM*	67*	4	29*
COc1ccc(CN=C(C)c2c(C(F)(F)F)[nH]n(-c3nc4ccccc4s3)c2=O)cc1	103%	nt	122*	-37	42*
Cc1ccsc1/C=N/n1c(C2CCCCC2)n[nH]c1=S	-4%	74%	-11	-8	-5
COc1ccc2c(=O)c3c(=O)n(CCc4ccccc4)c(C)nc3oc2c1	nt	nt	nt	3	nt
Cc1ccc(C)c(OCC(=O)Nc2cccc(C(=O)O)c2)c1C	75%	nt	46	66	41*
CCOc1ccc(C2c3[nH]c4ccccc4c3CCN2C(=O)CSc2ccccc2)cc1 (centres undefined)	nt	nt	nt	-5	nt
Cc1ccc(-c2nn(Cc3ccccc3)cc2C=O)cc1	83%	89%	55*	129	85*
CCCCn1c(CN(C)Cc2ccccc2)nc2c1c(=O)n(C)c(=O)n2C	13µM*	-2%	13	?	-4
CCc1ccc(-n2nc(C)c3c(C)cc(=O)n(Cc4nc(-c5ccccc5)oc4C)c32)cc1	nt	nt	nt	57	nt
Cc1ccc(Cl)cc1NC(=O)CSc1nc(C)c(C)c(C)c1C#N	nt	nt	nt	-85*	nt
Cc1ccc(C(=O)NC(N2CCCC2)C(Cl)(Cl)Cl)cc1 (centres undefined)	3%	?	-7	12	11
CCS(=O)(=O)Nc1cccc(C2=NN(S(C)(=O)=O)C(c3ccccc3)C2)c1 (centres undefined)	10%	38%	3	26	17
SMILES	Pf growth 48h	Pf growth 96h	Shiga inhibitor	HCMV inh	CHX counter
CSc1nsc(SCC(=O)Nc2nncs2)n1	1%	39%	16	31	-5
Cc1sc2nc(SCC(=O)C(C)(C)C)n(Cc3ccco3)c(=O)c2c1C	3.7µM*	10µM*	-6	-98*	1
COc1ccc(C(C[N+](=O)[O-])c2c(-c3ccccc3)cc3ccccn23)c(OC)c1 (centres undefined)	10µM*	nt	71*	-71*	55
CCCC(=O)N(c1ccc2oc(C)c(C(C)=O)c2c1)S(=O)(=O)c1ccc(CC)cc1	nt	nt	nt	-93*	nt
CCc1ccc(-c2cc(C)no2)cc1S(=O)(=O)Nc1ccc(C)cn1	0%	13µM*	-6	22	-8
O=C(O)CC/C(=N\Nc1ccccc1[N+](=O)[O-])c1cccs1	42%	0%	58*	nt	47*
O=C(c1ccc(N2CCN(C(=O)c3ccccc3)CC2)cc1)c1cccc(F)c1	?	0%	-5	-32	-2
CCOC(=O)C1=C(CN2CCN(c3cc(C)ccc3C)CC2)NC(=O)NC1c1ccc(Cl)cc1 (centres undefined)	nt	nt	nt	-80*	nt
Cc1cc(N2C(=O)C(O)=C(C(=O)c3ccc(C)o3)C2c2ccc([N+](=O)[O-])cc2)no1 (centres undefined)	-17%	?	6	?	-1
CN1CCN(/N=C/c2cccc(Cl)c2Cl)CC1	60%	30%	41*	-8	29*
O=c1c2ccccc2n(Cc2c(F)cccc2Cl)c(=O)n1CCc1ccccc1	nt	nt	nt	37	nt
COc1ccc(N2CCN(CC(=O)Nc3ccccc3C(=O)NCc3ccccc3)CC2)cc1	13µM*	?	nt	14	nt
Cc1ccccc1-c1noc(-c2ccc(N3CCCCC3)c([N+](=O)[O-])c2)n1	nt	nt	nt	-37	nt
O=C(c1ccc(-c2ccccc2)cc1)N1CCN(c2nc3ccccc3o2)CC1	20%	?	13	24	15*
C=CCn1c(-c2ccc([N+](=O)[O-])cc2)n[nH]c1=S	2%	2.3µM*	-11	-37	-7
Cc1ccc(S(=O)(=O)N(CCc2ccccc2)CC(=O)Nc2ccc(Br)cc2)cc1	nt	nt	nt	-22	nt
C=CCn1c(SCC2CCCCO2)nc2sc(CC)cc2c1=O (centres undefined)	?	?	-5	8	-1
CN1CCN(c2ncnc3c2[nH]c2ccc(F)cc23)CC1	2.9µM*	?	-12	-13	1
CCOc1ccc(C(=O)Nc2cccc(-c3nc4cc(Cl)cc(Cl)c4o3)c2)cc1	nt	nt	nt	29	nt
CC(=O)N1CCc2cc(S(=O)(=O)N3CCc4ccccc4C3)ccc21	nt	?	-6	-21	2
